Of roughly 7,900 targets only a part is listed; those with a hit were picked by preference. About 0.6% of all pairs of compound and target were hits.

Sequence of UniProt Q9BUK6 (Q9BUK6 whole entry, looked up): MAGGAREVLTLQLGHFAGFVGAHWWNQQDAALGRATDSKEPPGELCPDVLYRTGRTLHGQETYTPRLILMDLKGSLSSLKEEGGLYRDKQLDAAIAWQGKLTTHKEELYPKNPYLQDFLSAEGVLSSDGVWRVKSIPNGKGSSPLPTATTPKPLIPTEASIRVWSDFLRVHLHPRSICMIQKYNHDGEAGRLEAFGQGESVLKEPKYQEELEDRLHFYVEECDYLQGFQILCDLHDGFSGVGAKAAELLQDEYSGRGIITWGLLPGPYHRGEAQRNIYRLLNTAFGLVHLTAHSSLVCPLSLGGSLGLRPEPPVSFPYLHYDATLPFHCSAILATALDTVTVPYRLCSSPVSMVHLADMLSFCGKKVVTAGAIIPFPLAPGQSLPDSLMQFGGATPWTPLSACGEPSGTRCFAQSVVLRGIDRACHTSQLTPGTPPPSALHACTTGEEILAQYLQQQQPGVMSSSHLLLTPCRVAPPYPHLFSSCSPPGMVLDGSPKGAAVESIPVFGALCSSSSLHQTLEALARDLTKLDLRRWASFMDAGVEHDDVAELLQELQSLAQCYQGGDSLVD
Sequence of UniProt Q9BZF1 (Q9BZF1 whole entry, looked up): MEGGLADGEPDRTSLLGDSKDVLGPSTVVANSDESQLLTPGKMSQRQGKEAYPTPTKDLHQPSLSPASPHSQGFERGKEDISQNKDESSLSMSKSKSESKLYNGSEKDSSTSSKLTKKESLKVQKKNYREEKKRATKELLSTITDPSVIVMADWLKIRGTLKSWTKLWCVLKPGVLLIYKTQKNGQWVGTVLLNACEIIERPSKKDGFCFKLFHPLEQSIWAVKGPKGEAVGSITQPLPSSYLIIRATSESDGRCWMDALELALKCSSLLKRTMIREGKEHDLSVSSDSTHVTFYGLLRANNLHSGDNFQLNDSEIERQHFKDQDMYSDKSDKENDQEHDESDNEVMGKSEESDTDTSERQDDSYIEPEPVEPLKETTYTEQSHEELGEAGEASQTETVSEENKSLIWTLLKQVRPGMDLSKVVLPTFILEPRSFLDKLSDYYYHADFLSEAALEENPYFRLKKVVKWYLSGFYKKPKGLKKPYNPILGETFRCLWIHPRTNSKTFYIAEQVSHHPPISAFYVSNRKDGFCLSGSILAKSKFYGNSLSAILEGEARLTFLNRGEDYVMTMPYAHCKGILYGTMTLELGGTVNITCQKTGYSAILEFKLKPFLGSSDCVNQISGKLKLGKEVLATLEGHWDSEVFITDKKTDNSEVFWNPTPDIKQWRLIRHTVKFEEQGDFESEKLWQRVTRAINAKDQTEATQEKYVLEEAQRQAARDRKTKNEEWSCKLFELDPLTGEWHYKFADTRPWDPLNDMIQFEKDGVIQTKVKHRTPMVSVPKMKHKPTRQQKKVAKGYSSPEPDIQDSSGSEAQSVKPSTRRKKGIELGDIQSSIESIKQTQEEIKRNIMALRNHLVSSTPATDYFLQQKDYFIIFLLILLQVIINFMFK
Sequence of UniProt Q6VY07 (Q6VY07 whole entry, looked up): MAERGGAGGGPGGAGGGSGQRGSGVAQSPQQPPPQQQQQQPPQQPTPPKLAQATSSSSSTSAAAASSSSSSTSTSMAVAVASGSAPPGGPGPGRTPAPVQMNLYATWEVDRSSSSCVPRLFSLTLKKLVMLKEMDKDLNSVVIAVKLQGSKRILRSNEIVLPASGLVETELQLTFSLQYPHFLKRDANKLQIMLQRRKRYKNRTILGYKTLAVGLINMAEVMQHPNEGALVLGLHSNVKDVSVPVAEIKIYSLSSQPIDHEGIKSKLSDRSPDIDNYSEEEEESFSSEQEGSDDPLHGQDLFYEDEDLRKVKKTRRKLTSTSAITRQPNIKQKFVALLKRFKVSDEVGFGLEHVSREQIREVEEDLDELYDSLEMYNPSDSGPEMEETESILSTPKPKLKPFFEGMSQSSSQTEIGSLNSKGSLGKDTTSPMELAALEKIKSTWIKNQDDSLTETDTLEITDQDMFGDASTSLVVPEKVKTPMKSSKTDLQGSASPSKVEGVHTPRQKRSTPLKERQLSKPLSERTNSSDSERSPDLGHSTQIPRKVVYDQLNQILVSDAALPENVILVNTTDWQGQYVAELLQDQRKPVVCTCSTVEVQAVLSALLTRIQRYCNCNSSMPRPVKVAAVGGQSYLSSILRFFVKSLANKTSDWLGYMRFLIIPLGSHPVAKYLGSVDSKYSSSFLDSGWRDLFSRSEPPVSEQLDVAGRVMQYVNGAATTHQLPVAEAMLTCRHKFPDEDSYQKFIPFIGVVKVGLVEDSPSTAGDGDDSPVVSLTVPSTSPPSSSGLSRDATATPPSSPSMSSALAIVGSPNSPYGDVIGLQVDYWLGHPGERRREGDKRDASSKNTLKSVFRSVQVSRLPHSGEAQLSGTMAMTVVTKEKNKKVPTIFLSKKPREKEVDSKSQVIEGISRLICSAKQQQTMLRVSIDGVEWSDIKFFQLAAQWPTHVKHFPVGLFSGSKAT
Sequence of UniProt P20585 (P20585 whole entry, looked up): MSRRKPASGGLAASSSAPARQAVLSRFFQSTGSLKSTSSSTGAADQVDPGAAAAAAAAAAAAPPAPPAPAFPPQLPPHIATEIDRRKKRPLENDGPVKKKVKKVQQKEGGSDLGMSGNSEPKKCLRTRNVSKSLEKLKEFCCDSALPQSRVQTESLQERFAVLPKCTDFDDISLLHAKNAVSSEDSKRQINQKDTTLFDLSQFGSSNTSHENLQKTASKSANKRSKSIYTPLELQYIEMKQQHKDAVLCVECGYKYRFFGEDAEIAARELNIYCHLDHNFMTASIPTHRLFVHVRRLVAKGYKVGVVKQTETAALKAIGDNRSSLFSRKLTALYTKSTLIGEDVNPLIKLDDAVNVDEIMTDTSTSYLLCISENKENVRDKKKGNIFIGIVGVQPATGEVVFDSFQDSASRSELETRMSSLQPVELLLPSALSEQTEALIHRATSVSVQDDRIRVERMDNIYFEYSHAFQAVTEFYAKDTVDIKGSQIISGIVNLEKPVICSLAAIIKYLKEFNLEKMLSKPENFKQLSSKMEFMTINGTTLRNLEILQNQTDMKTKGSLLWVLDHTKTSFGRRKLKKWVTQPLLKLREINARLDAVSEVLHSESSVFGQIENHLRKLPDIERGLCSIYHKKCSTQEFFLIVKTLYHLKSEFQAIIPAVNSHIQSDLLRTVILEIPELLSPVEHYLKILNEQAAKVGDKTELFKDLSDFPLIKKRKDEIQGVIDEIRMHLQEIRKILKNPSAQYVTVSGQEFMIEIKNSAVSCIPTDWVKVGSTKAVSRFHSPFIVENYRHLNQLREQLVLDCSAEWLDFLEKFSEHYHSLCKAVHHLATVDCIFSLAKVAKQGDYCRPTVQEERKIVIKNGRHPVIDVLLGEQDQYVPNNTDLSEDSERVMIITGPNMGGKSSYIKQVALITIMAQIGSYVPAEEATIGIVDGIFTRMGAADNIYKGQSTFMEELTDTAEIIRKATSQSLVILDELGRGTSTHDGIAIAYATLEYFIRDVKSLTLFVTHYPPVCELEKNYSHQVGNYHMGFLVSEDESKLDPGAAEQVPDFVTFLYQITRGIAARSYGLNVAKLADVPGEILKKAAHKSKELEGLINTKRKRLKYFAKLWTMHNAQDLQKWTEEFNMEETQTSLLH
Sequence of UniProt Q16656 (Q16656 whole entry, looked up): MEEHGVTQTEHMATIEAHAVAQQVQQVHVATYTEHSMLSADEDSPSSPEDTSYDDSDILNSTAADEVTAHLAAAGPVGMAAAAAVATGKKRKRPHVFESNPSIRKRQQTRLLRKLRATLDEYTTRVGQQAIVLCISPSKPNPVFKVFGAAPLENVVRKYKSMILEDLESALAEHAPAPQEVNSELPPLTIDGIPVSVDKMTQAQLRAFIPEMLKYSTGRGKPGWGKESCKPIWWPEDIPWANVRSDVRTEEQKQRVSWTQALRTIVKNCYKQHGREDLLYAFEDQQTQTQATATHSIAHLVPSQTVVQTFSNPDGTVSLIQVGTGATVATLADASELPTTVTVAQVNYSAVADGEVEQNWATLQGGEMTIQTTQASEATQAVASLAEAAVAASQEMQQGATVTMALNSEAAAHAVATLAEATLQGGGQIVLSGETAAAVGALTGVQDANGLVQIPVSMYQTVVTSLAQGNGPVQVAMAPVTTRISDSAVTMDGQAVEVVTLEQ
Sequence of UniProt P55209 (P55209 whole entry, looked up): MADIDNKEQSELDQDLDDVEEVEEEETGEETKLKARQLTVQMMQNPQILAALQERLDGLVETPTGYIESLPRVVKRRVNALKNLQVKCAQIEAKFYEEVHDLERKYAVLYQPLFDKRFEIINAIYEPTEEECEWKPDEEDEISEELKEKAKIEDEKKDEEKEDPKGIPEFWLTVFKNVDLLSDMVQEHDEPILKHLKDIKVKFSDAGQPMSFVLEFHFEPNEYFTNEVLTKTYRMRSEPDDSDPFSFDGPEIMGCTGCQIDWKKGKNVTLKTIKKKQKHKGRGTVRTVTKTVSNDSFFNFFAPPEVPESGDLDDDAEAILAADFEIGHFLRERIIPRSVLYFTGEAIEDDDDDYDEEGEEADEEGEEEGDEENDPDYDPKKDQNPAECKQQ
Sequence of UniProt O00217 (O00217 whole entry, looked up): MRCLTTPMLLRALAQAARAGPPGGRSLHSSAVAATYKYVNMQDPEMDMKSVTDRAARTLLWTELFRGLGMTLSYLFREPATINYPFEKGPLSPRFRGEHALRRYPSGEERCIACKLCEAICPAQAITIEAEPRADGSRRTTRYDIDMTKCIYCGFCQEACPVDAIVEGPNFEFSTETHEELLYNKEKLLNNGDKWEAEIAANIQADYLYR
Sequence of UniProt P40261 (P40261 whole entry, looked up): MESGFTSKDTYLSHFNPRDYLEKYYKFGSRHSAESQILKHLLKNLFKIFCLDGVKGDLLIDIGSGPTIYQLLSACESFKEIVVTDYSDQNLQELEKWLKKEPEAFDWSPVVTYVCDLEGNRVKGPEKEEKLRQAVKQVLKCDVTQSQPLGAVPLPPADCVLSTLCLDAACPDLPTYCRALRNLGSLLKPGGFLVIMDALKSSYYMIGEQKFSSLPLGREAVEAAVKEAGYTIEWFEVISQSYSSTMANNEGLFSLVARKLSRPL

Compound in the first test: O=C(O)c1ccc2c(c1)nc(Nc1cccc(Cl)c1)c1ccncc12 [silmitasertib]
In words: log2 fold change, soluble protein after heating vs DMSO (PISA); higher = thermal stabilisation; K562 cells, 10 uM, 30 min; active = over 0.2 and 3.5 SD of the protein, either way, in both replicates (recomputed). The method in brief: (§1)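 K562 cells at 2×10^6 cells/mL were treated with 10 μM compound for 30 min. Aliquots were heated for 3 min across 48°C-58°C, pooled, and extracted in PBS with 0.5% NP-40 at 4°C; soluble protein was the supernatant after 21,000xg for 90 min. Soluble protein was quantified by TMTpro 16plex LC-MS/MS with channel sums equalised, and reported as log2 fold change in thermal stability against DMSO controls, with values from duplicates.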
With MSH3 (UniProt P20585), the log2 fold change was 0.034 (inactive).

As for PACS1 (UniProt Q6VY07), the log2 fold change was -0.074 (inactive).

Consider NA, A0A0B4J2A0, for which the log2 fold change was 0.017 (inactive).

With MSTO1 (UniProt Q9BUK6), the log2 fold change is -0.015 (inactive).

Take NDUFAF6 (UniProt Q330K2): the log2 fold change was -0.02 (inactive).

As for NRF1 isoform 4 (UniProt Q16656), the log2 fold change was -0.02 (inactive).

With NNMT (UniProt P40261), the log2 fold change is 0.013 (inactive).

With NDUFS8 (UniProt O00217), the log2 fold change was -0.019 (inactive).

With NCKAP1 isoform 2 (UniProt Q9Y2A7), the log2 fold change is -0.029 (inactive).

As to MYH10 isoform 3 (UniProt P35580), the log2 fold change was -0.008 (inactive).

Turning to MYL12B (UniProt O14950), the log2 fold change is -0.037 (inactive).

As for OSBPL8 (UniProt Q9BZF1), the log2 fold change was 0 (inactive).

Take NAP1L1 (UniProt P55209): the log2 fold change was 0.069 (inactive).

Take NOP53 (UniProt Q9NZM5): the log2 fold change was 0.256 (inactive).

Consider MT-ND4 (UniProt P03905), for which the log2 fold change is -0.011 (inactive).

Compound in another test: O=C1NC(=O)C(c2cnc3ccccn23)=C1c1cn2c3c(cc(F)cc13)CN(C(=O)N1CCCCC1)CC2
The description is as above. The method in brief:
as §1
With MORC3 (UniProt Q14149), the log2 fold change was -0.066 (inactive).

In the case of MRPS31 (UniProt Q92665), the log2 fold change is -0.036 (inactive).

For MRPS9 (UniProt P82933), the log2 fold change is -0.019 (inactive).

Regarding NDUFA9 (UniProt Q16795), the log2 fold change is -0.104 (inactive).

Consider OSTM1 (UniProt Q86WC4), for which the log2 fold change is -0.037 (inactive).

As for MRPS24 (UniProt Q96EL2), the log2 fold change is -0.074 (inactive).

Take NDUFS4 (UniProt O43181): the log2 fold change was 0.007 (inactive).

Take OXSR1 (UniProt O95747): the log2 fold change is -0.007 (inactive).

For the target MIS12 (UniProt Q9H081), the log2 fold change was 0.02 (inactive).

Turning to NGLY1 (UniProt Q96IV0), the log2 fold change was 0.059 (inactive).

Regarding MND1 (UniProt Q9BWT6), the log2 fold change was -0.042 (inactive).

Turning to NOL7 (UniProt Q9UMY1), the log2 fold change was 0.121 (inactive).

On to NDFIP1 (UniProt Q9BT67), for which the log2 fold change is 0.352 (inactive).

For the target MTHFS (UniProt P49914), the log2 fold change is 0.014 (inactive).

Take MRPL50 (UniProt Q8N5N7): the log2 fold change is -0.078 (inactive).

Regarding NEDD4L (UniProt Q96PU5), the log2 fold change was -0.006 (inactive).

For the target NUCKS1 (UniProt Q9H1E3), the log2 fold change was -0.044 (inactive).

As to MOV10 (UniProt Q9HCE1), the log2 fold change was 0.187 (inactive).

For the target NUDT21 (UniProt O43809), the log2 fold change is 0.062 (inactive).

Consider OGFR (UniProt Q9NZT2), for which the log2 fold change was -0.019 (inactive).

Turning to MSH6 (UniProt P52701), the log2 fold change was -0.169 (inactive).

Take NECTIN2 (UniProt Q92692): the log2 fold change is -0.03 (inactive).

Take MKNK1 (UniProt Q9BUB5): the log2 fold change was 0.019 (inactive).

Consider PAK1 isoform 2 (UniProt Q13153), for which the log2 fold change is -0.068 (inactive).

With MSH3 (UniProt P20585), the log2 fold change is -0.069 (inactive).

On to PACS1 (UniProt Q6VY07), for which the log2 fold change was 0.062 (inactive).

Regarding NA, A0A0B4J2A0, the log2 fold change is -0.059 (inactive).

Take MSTO1 (UniProt Q9BUK6): the log2 fold change was -0.045 (inactive).

NDUFAF6 (UniProt Q330K2): the log2 fold change was -0.065 (inactive).

Take NRF1 isoform 4 (UniProt Q16656): the log2 fold change was -0.064 (inactive).

For NNMT (UniProt P40261), the log2 fold change is -0.042 (inactive).

On to NDUFS8 (UniProt O00217), for which the log2 fold change was -0.052 (inactive).

Take NCKAP1 isoform 2 (UniProt Q9Y2A7): the log2 fold change is -0.055 (inactive).

Regarding MYH10 isoform 3 (UniProt P35580), the log2 fold change is -0.036 (inactive).

For the target MYL12B (UniProt O14950), the log2 fold change was -0.042 (inactive).

Take OSBPL8 (UniProt Q9BZF1): the log2 fold change is 0.079 (inactive).

Consider NAP1L1 (UniProt P55209), for which the log2 fold change is -0.038 (inactive).

In the case of NOP53 (UniProt Q9NZM5), the log2 fold change was 0.285 (inactive).

In the case of MT-ND4 (UniProt P03905), the log2 fold change was 0.088 (inactive).

These data come from the supplement of paper PMC10849652.
